Results from PubChem BioAssay (NCATS).
Results filed as inconclusive are left out. Where a call stands in place of a potency, no number is given. Active and inactive are the calls of the source. The call rests on the fitted dose curve; in most records, active means well fitted curve in the direction sought with a large enough effect; inconclusive means small, poorly fitted or top-dose-only effect, or another doubt; inactive means no such curve, though single readings can be large; an effect the other way counts as inactive or inconclusive.

Key:
[1] = qHTS of pediatric cancer cell lines to identify multiple opportunities for drug repurposing: Confirmatory screen for MG 63 (6-TG R) cells (AID 1347119); further: nearly all actives have a fitted effect of over 55% in size; further: potency means the concentration at half of the fitted maximal effect
How it was run: (§1)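 Cells (500-1,000/well) rested 5 h, then received compounds for 48 h; metabolically active cells were measured by CellTiter-Glo luminescence. Final concentrations spanned up to 46 µM (MIPE, 11-point) or 0.59 nM-46 µM (NPC, 8-point) in primary screens, 11-point in follow-ups.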

[2] = qHTS of pediatric cancer cell lines to identify multiple opportunities for drug repurposing: Confirmatory screen for control Hh wild type fibroblast cells (AID 1347121); further: nearly all actives have a fitted effect of over 70% in size; further: potency means the concentration at half of the fitted maximal effect
How it was run: as §1

[3] = qHTS of pediatric cancer cell lines to identify multiple opportunities for drug repurposing: Confirmatory screen for RD cells (AID 1347124);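 further: cells exposed to compound for 48 h before viability readout; nearly all actives have a fitted effect of over 65% in size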
How it was run: as §1

[4] = qHTS of pediatric cancer cell lines to identify multiple opportunities for drug repurposing: Confirmatory screen for Rh18 cells (AID 1347125); further: nearly all actives have a fitted effect of over 55% in size; further: potency means the concentration at half of the fitted maximal effect
How it was run: as §1

[5] = qHTS of pediatric cancer cell lines to identify multiple opportunities for drug repurposing: Confirmatory screen for Rh30 cells (AID 1347126); further: nearly all actives have a fitted effect of over 55% in size; further: potency means the concentration at half of the fitted maximal effect
How it was run: as §1

[6] = qHTS of pediatric cancer cell lines to identify multiple opportunities for drug repurposing: Confirmatory screen for OHS-50 cells (AID 1347128);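 further: compound exposure lasted 48 h at 37 degrees C; nearly all actives have a fitted effect of over 55% in size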; further: potency means the concentration at half of the fitted maximal effect
How it was run: as §1

[7] = qHTS of pediatric cancer cell lines to identify multiple opportunities for drug repurposing: Confirmatory screen for SK-N-SH cells (AID 1347129);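 further: cells exposed to compound for 48 h before viability read; nearly all actives have a fitted effect of over 60% in size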; further: potency means the concentration at half of the fitted maximal effect
How it was run: as §1

[8] = qHTS of pediatric cancer cell lines to identify multiple opportunities for drug repurposing: Confirmatory screen for BT-37 cells (AID 1347117); further: potency means the concentration at half of the fitted maximal effect
How it was run: as §1

| SMILES | Potency [1] | Potency [2] | Potency [3] | Potency [4] | Potency [5] | Potency [6] | Potency [7] | Potency [8] |
| --- | --- | --- | --- | --- | --- | --- | --- | --- |
| CC(C)(C(=O)c1cccnc1)c1cccnc1 | inactive | inactive | inactive | inactive | inactive | inactive | inactive |  |
| C[C@H]1C[C@H]2[C@@H]3CCC4=CC(=O)C=C[C@]4(C)[C@@]3(Cl)[C@@H](O)C[C@]2(C)[C@@]1(O)C(=O)CO | inactive | inactive | inactive | inactive | inactive | inactive | inactive | inactive |
| CCCC(=O)O[C@]1(C(=O)CO)CC[C@H]2[C@@H]3CCC4=CC(=O)CC[C@]4(C)[C@H]3[C@@H](O)C[C@@]21C |  | inactive | inactive | inactive | inactive | inactive |  | inactive |
| C[C@]12C=CC(=O)C=C1CC[C@@H]1[C@@H]2[C@@H](O)C[C@@]2(C)[C@H]1CC[C@]2(O)C(=O)CO | inactive | inactive | inactive | inactive | inactive | inactive | inactive | inactive |
| NC(=O)CC[C@@H]1NC(=O)[C@H](Cc2ccccc2)NC(=O)[C@H](Cc2ccc(O)cc2)NC(=O)CCSSC[C@@H](C(=O)N2CCC[C@H]2C(=O)N[C@@H](CCCN=C(N)N)C(=O)NCC(N)=O)NC(=O)[C@H](CC(N)=O)NC1=O |  | inactive |  | inactive | inactive | inactive | inactive | inactive |
| CCCCCCC[N+](CC)(CC)CCCCc1ccc(Cl)cc1 | 13.1 µM (active) | 9.27 µM (active) | inactive | 13.1 µM (active) | 10.4 µM (active) | 23.3 µM (active) | 20.9 µM (active) | 5.22 µM (active) |
| CC1(C)O[C@@H]2C[C@H]3[C@@H]4CCC5=CC(=O)CC[C@]5(C)[C@@]4(F)[C@@H](O)C[C@]3(C)[C@]2(C(=O)CCl)O1 |  | inactive | inactive | inactive | inactive | inactive |  | inactive |
